Test results taken from the supplement of paper PMC12282887.
± gives the standard deviation of the averaged measurements.

Legend:
Test in all cases: promoter activity interaction Z-score (Lux/OD deviation from empty-vector control); higher = stronger promoter induction by the compound
[1] = system: E. coli BW25113 acrABp lux reporter
Procedure, shortened: (§1)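 E. coli BW25113 luxCDABE reporter strains grew at 37°C in 40 µl LB Lennox in 384-well plates, with OD600 and luminescence read every 30 min for 12 h. After integration over 0–8 h for wild type or 1–9 h for deletion strains, wells under 10% of the median growth value were removed. Each score is the Z-transformed residual of growth-normalised luminescence fitted against a control.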

[2] = system: E. coli BW25113 micFp lux reporter
Procedure, shortened: as §1

[3] = system: E. coli BW25113 ompFp lux reporter
Procedure, shortened: as §1

[4] = system: E. coli BW25113 robp lux reporter
Procedure, shortened: as §1

[5] = system: E. coli BW25113 soxSp lux reporter
Procedure, shortened: as §1

[6] = system: E. coli BW25113 tolCp lux reporter
Procedure, shortened: as §1

[7] = 11.4 µg/ml, genetic background: wild type
[8] = 11.4 µg/ml, genetic background: ΔmarA
[9] = 11.4 µg/ml, genetic background: Δrob
[10] = 11.4 µg/ml, genetic background: ΔsoxS
[11] = 22.8 µg/ml, genetic background: wild type
[12] = 22.8 µg/ml, genetic background: ΔmarA
[13] = 22.8 µg/ml, genetic background: Δrob
[14] = 22.8 µg/ml, genetic background: ΔsoxS
[15] = 45.5 µg/ml, genetic background: wild type
[16] = 45.5 µg/ml, genetic background: ΔmarA
[17] = 45.5 µg/ml, genetic background: Δrob
[18] = 45.5 µg/ml, genetic background: ΔsoxS
[19] = 91.1 µg/ml, genetic background: wild type
[20] = 91.1 µg/ml, genetic background: ΔmarA
[21] = 91.1 µg/ml, genetic background: Δrob
[22] = 91.1 µg/ml, genetic background: ΔsoxS

**Q.** What does the source list for `Cn1c(=O)[nH]c2[nH]c(=O)[nH]c2c1=O` [1-Methyluric acid]?
**A.** promoter activity interaction Z-score [1, 7]: -0.104 ± 0.078; promoter activity interaction Z-score [1, 8]: 0.564 ± 0.66; promoter activity interaction Z-score [1, 9]: -0.212 ± 0.12; promoter activity interaction Z-score [1, 10]: 0.297 ± 0.53; promoter activity interaction Z-score [1, 11]: 0.00584 ± 0.0026; promoter activity interaction Z-score [1, 12]: 0.938 ± 0.94; promoter activity interaction Z-score [1, 13]: -0.286 ± 0.35; promoter activity interaction Z-score [1, 14]: 0.0572 ± 0.41; promoter activity interaction Z-score [1, 15]: -0.247 ± 0.3; promoter activity interaction Z-score [1, 16]: -0.354 ± 0.38; promoter activity interaction Z-score [1, 17]: -0.533 ± 0.26; promoter activity interaction Z-score [1, 18]: 0.207 ± 0.88; promoter activity interaction Z-score [1, 19]: -0.104 ± 0.14; promoter activity interaction Z-score [1, 20]: 0.464 ± 0.1; promoter activity interaction Z-score [1, 21]: -0.246 ± 0.046; promoter activity interaction Z-score [1, 22]: 0.186 ± 0.74; promoter activity interaction Z-score [2, 7]: -0.0236 ± 0.39; promoter activity interaction Z-score [2, 8]: 0.118 ± 0.021; promoter activity interaction Z-score [2, 9]: 0.0501 ± 0.18; promoter activity interaction Z-score [2, 10]: 0.153 ± 0.11; promoter activity interaction Z-score [2, 11]: 0.0921 ± 0.34; promoter activity interaction Z-score [2, 12]: 0.0777 ± 0.13; promoter activity interaction Z-score [2, 13]: 0.162 ± 0.1; promoter activity interaction Z-score [2, 14]: -0.0599 ± 0.019; promoter activity interaction Z-score [2, 15]: -0.0797 ± 0.0059; promoter activity interaction Z-score [2, 16]: 0.0715 ± 0.14; promoter activity interaction Z-score [2, 17]: -0.119 ± 0.051; promoter activity interaction Z-score [2, 18]: 0.323 ± 0.18; promoter activity interaction Z-score [2, 19]: -0.191 ± 0.057; promoter activity interaction Z-score [2, 20]: 0.0296 ± 0.15; promoter activity interaction Z-score [2, 21]: -0.0667 ± 0.089; promoter activity interaction Z-score [2, 22]: 0.409 ± 0.52; promoter activity interaction Z-score [3, 7]: 0.326 ± 0.31; promoter activity interaction Z-score [3, 8]: 0.693 ± 0.12; promoter activity interaction Z-score [3, 9]: 0.46 ± 0.48; promoter activity interaction Z-score [3, 10]: 0.431 ± 0.45; promoter activity interaction Z-score [3, 11]: 0.321 ± 0.41; promoter activity interaction Z-score [3, 12]: 0.558 ± 0.49; promoter activity interaction Z-score [3, 13]: 0.739 ± 0.54; promoter activity interaction Z-score [3, 14]: 0.326 ± 0.25; promoter activity interaction Z-score [3, 15]: -0.32 ± 0.069; promoter activity interaction Z-score [3, 16]: 0.0147 ± 0.41; promoter activity interaction Z-score [3, 17]: -1.23 ± 0.62; promoter activity interaction Z-score [3, 18]: -0.438 ± 0.48; promoter activity interaction Z-score [3, 19]: 0.135 ± 0.01; promoter activity interaction Z-score [3, 20]: 0.619 ± 0.048; promoter activity interaction Z-score [3, 21]: -0.101 ± 0.29; promoter activity interaction Z-score [3, 22]: 0.374 ± 1.1; promoter activity interaction Z-score [4, 7]: -0.269 ± 0.61; promoter activity interaction Z-score [4, 8]: 0.351 ± 0.24; promoter activity interaction Z-score [4, 9]: 0.112 ± 0.039; promoter activity interaction Z-score [4, 10]: 0.0211 ± 0.46; promoter activity interaction Z-score [4, 11]: 0.161 ± 0.081; promoter activity interaction Z-score [4, 12]: 0.493 ± 0.4; promoter activity interaction Z-score [4, 13]: 0.0711 ± 0.33; promoter activity interaction Z-score [4, 14]: -0.912 ± 0.1; promoter activity interaction Z-score [4, 15]: -0.286 ± 0.13; promoter activity interaction Z-score [4, 16]: -0.426 ± 0.29; promoter activity interaction Z-score [4, 17]: -1.18 ± 0.44; promoter activity interaction Z-score [4, 18]: -0.966 ± 0.2; promoter activity interaction Z-score [4, 19]: 0.057 ± 0.46; promoter activity interaction Z-score [4, 20]: 0.0892 ± 0.25; promoter activity interaction Z-score [4, 21]: -0.403 ± 0.09; promoter activity interaction Z-score [4, 22]: -0.691 ± 0.56; promoter activity interaction Z-score [5, 7]: 0.261 ± 0.1; promoter activity interaction Z-score [5, 8]: 0.522 ± 0.037; promoter activity interaction Z-score [5, 9]: 0.347 ± 0.19; promoter activity interaction Z-score [5, 10]: 0.264 ± 0.44; promoter activity interaction Z-score [5, 11]: 0.256 ± 0.0038; promoter activity interaction Z-score [5, 12]: 0.598 ± 0.099; promoter activity interaction Z-score [5, 13]: 0.475 ± 0.19; promoter activity interaction Z-score [5, 14]: 0.221 ± 0.36; promoter activity interaction Z-score [5, 15]: 0.22 ± 0.037; promoter activity interaction Z-score [5, 16]: 0.334 ± 0.14; promoter activity interaction Z-score [5, 17]: 0.132 ± 0.069; promoter activity interaction Z-score [5, 18]: -0.0814 ± 0.51; promoter activity interaction Z-score [5, 19]: 0.104 ± 0.3; promoter activity interaction Z-score [5, 20]: 0.366 ± 0.082; promoter activity interaction Z-score [5, 21]: 0.122 ± 0.097; promoter activity interaction Z-score [5, 22]: 0.0852 ± 0.84; promoter activity interaction Z-score [6, 7]: -0.101 ± 0.82; promoter activity interaction Z-score [6, 8]: 0.236 ± 0.64; promoter activity interaction Z-score [6, 9]: 0.123 ± 0.14; promoter activity interaction Z-score [6, 10]: 0.273 ± 0.67; promoter activity interaction Z-score [6, 11]: 0.46 ± 0.55; promoter activity interaction Z-score [6, 12]: 0.0925 ± 0.54; promoter activity interaction Z-score [6, 13]: 1.34 ± 1.4; promoter activity interaction Z-score [6, 14]: -0.689 ± 1; promoter activity interaction Z-score [6, 15]: 0.324 ± 0.25; promoter activity interaction Z-score [6, 16]: 0.169 ± 0.61; promoter activity interaction Z-score [6, 17]: -0.992 ± 0.65; promoter activity interaction Z-score [6, 18]: 0.413 ± 0.89; promoter activity interaction Z-score [6, 19]: 0.769 ± 0.93; promoter activity interaction Z-score [6, 20]: 0.232 ± 0.41; promoter activity interaction Z-score [6, 21]: 0.664 ± 0.066; promoter activity interaction Z-score [6, 22]: 0.553 ± 0.38
